Assay results from PubChem BioAssay AID602143 (Vanderbilt Specialized Chemistry Center, 2011).
Unmarked numbers belong to inactive results. The source made the active and inactive calls. No stated cut-off is given here; in the data, active means remaining activity below about 50%; inactive means the rest.

target: Phospholipase D2 (Homo sapiens) (UniProt O14939); assay: PLD2 inhibitors in cells, cell-based, HEK293, single concentration (AID 602143); settings: HEK293 cellular PLD2 activity, percent of control; stronger effect = lower value;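 further: tested at 200 nM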
Sequence (O14939 whole entry, looked up): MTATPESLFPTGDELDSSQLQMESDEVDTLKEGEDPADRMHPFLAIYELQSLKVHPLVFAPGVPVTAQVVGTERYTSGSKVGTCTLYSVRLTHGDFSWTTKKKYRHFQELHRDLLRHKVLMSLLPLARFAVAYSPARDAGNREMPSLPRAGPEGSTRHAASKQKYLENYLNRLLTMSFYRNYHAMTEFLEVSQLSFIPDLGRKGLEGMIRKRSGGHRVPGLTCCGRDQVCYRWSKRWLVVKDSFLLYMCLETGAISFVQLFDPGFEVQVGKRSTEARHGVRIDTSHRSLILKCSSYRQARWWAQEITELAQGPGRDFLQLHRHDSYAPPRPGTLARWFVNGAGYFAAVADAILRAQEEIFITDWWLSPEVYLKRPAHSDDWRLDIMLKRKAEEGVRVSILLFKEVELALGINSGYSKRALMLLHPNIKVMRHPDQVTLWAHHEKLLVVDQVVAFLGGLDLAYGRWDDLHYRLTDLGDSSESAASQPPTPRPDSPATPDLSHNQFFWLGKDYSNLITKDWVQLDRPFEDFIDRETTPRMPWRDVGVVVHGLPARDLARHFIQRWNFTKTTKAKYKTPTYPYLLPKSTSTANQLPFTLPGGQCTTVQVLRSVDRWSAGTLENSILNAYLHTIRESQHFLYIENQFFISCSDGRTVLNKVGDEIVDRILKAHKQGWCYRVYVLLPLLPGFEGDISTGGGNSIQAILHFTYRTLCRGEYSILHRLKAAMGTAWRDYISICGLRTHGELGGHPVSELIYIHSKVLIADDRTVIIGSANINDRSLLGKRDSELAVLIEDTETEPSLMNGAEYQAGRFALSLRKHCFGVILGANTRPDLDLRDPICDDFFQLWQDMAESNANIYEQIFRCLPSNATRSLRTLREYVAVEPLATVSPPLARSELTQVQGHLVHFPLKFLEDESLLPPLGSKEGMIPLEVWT
Sequence (O14939 whole entry, looked up): as above

SMILES | remaining activity
C[C@@H](CN1CCC(n2c(=O)[nH]c3cc(-c4ccccc4)ccc32)CC1)NC(=O)[C@H]1C[C@@H]1c1ccccc1 | 79.2%
COc1cccc(N2CCN(CCNC(=O)c3ccc4ccccc4c3)CC2)c1 | 77.4%
C[C@H](CN1CCC2(CC1)CNCc1ccccc12)NC(=O)c1cnc2ccccc2c1 | 100%
Cc1ccc(C(=O)NCCN2CCC(n3c(=O)[nH]c4cc(Br)ccc43)CC2)cc1 | 21.8% (active)
